The structures appear in SMILES notation. The campaign covered roughly 39,000 compounds. About 1,500 (3.8%) were called active. This excerpt belongs to a sample that is enriched for actives.

The assay deals with HSkMC (human skeletal muscle cells). The assay is described as follows: cytotoxicity call (relative viability < 0.9). To be noted: 10 µM.
For `C[C@@H]1CN([C@@H](C)CO)C(=O)c2cc(C#Cc3ccccn3)cnc2O[C@H]1CN(C)C(=O)CCN1CCCCC1`, the cytotoxicity call is “inactive”. In the case of `C[C@@H]1CCCCO[C@@H](CN(C)CC2CCCCC2)[C@@H](C)CN([C@H](C)CO)C(=O)c2cc(NC(=O)Nc3ccccc3)ccc2O1` it was “inactive”. In the case of `C[C@H](CO)N1C[C@H](C)[C@@H](CN(C)Cc2ccc3c(c2)OCO3)Oc2cc(C#CCN(C)C)ccc2S1(=O)=O` it was “inactive”; in that of `C[C@H]1CN([C@@H](C)CO)C(=O)c2cc(NC(=O)Nc3ccccc3)ccc2O[C@@H]1CN(C)Cc1ccc(Oc2ccccc2)cc1`, “inactive”.

For the compound `C[C@@H]1CN([C@@H](C)CO)C(=O)c2cc(NC(=O)Cc3ccccc3)ccc2O[C@@H]1CN(C)Cc1ccc(Oc2ccccc2)cc1`, the cytotoxicity call was “active”.

`COC(=O)c1ccc(Cn2cc(C(=O)NO)nn2)o1`: the cytotoxicity call is “inactive”. Consider `C[C@H](CO)N1C[C@H](C)[C@H](CN(C)S(=O)(=O)c2ccc(F)cc2)Oc2ccc(NS(=O)(=O)c3ccc(F)cc3)cc2C1=O`, for which the cytotoxicity call is “inactive”. Regarding `C[C@@H]1CCCCO[C@@H](CN(C)S(=O)(=O)c2ccccc2)[C@H](C)CN([C@H](C)CO)C(=O)c2cc(NC(=O)NC3CCCCC3)ccc2O1`, the cytotoxicity call is “inactive”. The same measure for `COc1ccc2c3c([nH]c2c1)[C@H](CO)N(C[C@]13CCN(CC1)CC1CCCCC1)C(=O)Nc1c(noc1C)C`: “inactive”. In the case of `COc1ccc(NC(=O)N(C)C[C@H]2Oc3ccc(NS(=O)(=O)c4c(C)noc4C)cc3C(=O)N([C@@H](C)CO)C[C@H]2C)cc1` it was “inactive”; in that of `C[C@H](CO)N1C[C@H](C)[C@H](CN(C)Cc2ccc(C(F)(F)F)cc2)Oc2ccc(NC(=O)Nc3ccc(C(F)(F)F)cc3)cc2CC1=O`, “active”; in that of `COc1ccc(CCN(C)CCCOc2ccc(S(=O)(=O)c3c(C(C)C)c4ccccc4n3C)cc2)cc1OC`, “active”.

Take `CN1CCN(C(=O)C[C@@H]2CC[C@@H]3[C@H](COC[C@@H](O)CN3Cc3ccc4c(c3)OCO4)O2)CC1`: the cytotoxicity call is “inactive”. The same measure for `C[C@@H]1CN([C@H](C)CO)C(=O)Cc2cc(NC(=O)Nc3ccc(F)cc3)ccc2O[C@H]1CN(C)Cc1ccc(Cl)c(Cl)c1`: “active”; for `C=CC[C@H](CC(=O)NCCO)C(=O)N[C@@H](COC(=O)[C@@H](CC=C)CC(=O)OC(C)(C)C)Cc1c[nH]c2ccccc12`: “inactive”. Consider `CCCC(=O)Nc1nc2[nH]c(C)cc(=O)n2n1`, for which the cytotoxicity call was “inactive”. In the case of `C[C@@H]1CN([C@@H](C)CO)C(=O)c2cc(NC(=O)Nc3ccccc3)ccc2O[C@H]1CN(C)C(=O)Nc1ccc(C(F)(F)F)cc1` it was “inactive”. Consider `C[C@H]1CN([C@@H](C)CO)C(=O)c2cccc(NC(=O)Nc3cccc4ccccc34)c2O[C@@H]1CN(C)C(=O)Nc1ccc(C(F)(F)F)cc1`, for which the cytotoxicity call is “active”.

As for `C[C@H](CO)N1C[C@H](C)[C@H](CN(C)S(=O)(=O)c2cccs2)Oc2c(NC(=O)Nc3cccc4ccccc34)cccc2C1=O`, the cytotoxicity call was “inactive”. Turning to `CCOc1cc2ncc(C#N)c(Nc3ccc(OCc4ccccn4)c(Cl)c3)c2cc1NC(=O)/C=C/CN(C)C`, the cytotoxicity call is “active”. As for `C[N+](C)(C)CCCCNC(=O)[C@H]1C[C@H]2C(=O)N3CCC[C@H]3C(=O)N2[C@H]1c1cccc(OCCO)c1`, the cytotoxicity call is “inactive”. In the case of `C[C@@H]1CN([C@H](C)CO)C(=O)c2cc(NS(=O)(=O)c3ccc(Cl)cc3)ccc2O[C@H]1CN(C)Cc1ccc(C(F)(F)F)cc1` it was “inactive”; in that of `C[C@H]1CN([C@@H](C)CO)C(=O)c2cc(NC(=O)Cc3cn(C)c4ccccc34)ccc2O[C@H]1CN(C)Cc1ccc(C(=O)Nc2ccccc2N)cc1`, “inactive”.

Regarding `C[C@@H]1CN([C@@H](C)CO)C(=O)Cc2cc(NC(=O)Nc3ccc(C(F)(F)F)cc3)ccc2O[C@@H]1CN(C)CC1CCCCC1`, the cytotoxicity call is “inactive”. In the case of `CC(C)(C)S(=O)N1Cc2cc(C(=O)NCc3ccc(Oc4ccccc4)cc3)nc(-c3cccc(C#CCC4CCCC4)c3)c2[C@@H]1CCO` (some centres undefined) it was “active”. On to `CN1C(=O)[C@@H]2[C@H](N=CN2CCCO)N(C)C1=O`, for which the cytotoxicity call was “inactive”. In the case of `COc1ccc2c3c(n(c2c1)C)[C@@H](CO)N(C[C@]13CCN(CC1)C(=O)c1ccccc1)C(=O)Nc1ccccc1F` it was “inactive”; in that of `O=C(C[C@H]1CC[C@@H]2[C@H](COC[C@@H](O)CN2S(=O)(=O)c2cccc(Cl)c2)O1)N1CCOCC1`, “inactive”; in that of `COc1ccc(CN(C)C[C@@H]2OCCCC[C@@H](C)Oc3ccc(NC(=O)c4ccccc4)cc3C(=O)N([C@H](C)CO)C[C@@H]2C)cc1`, “inactive”. For the compound `C=CCC[C@H](Cc1ccc(F)cc1)C(=O)OC[C@@H](NC(=O)[C@@H](CC=C)CC(=O)N(CCO)Cc1ccccc1)c1ccccc1`, the cytotoxicity call is “active”. On to `C[C@@H]1CN([C@H](C)CO)C(=O)c2cc(-c3cccc(C#N)c3)cnc2O[C@H]1CN(C)C(=O)c1cnccn1`, for which the cytotoxicity call was “inactive”. In the case of `O=C1c2c(O)ccc(O)c2C(=O)c2c(NCCNCCO)ccc(NCCNCCO)c21`, the cytotoxicity call was “active”. In the case of `C[C@@H]1CN([C@@H](C)CO)C(=O)c2cccc(NS(C)(=O)=O)c2O[C@@H]1CN(C)Cc1ccc2c(c1)OCO2` it was “inactive”; in that of `C[C@@H]1CN([C@H](C)CO)C(=O)Cc2cc(NC(=O)Nc3ccc(C(F)(F)F)cc3)ccc2O[C@H]1CN(C)C(=O)Nc1cccc2ccccc12`, “inactive”; in that of `Cc1ccc(S(=O)(=O)N(C)C[C@H]2Oc3ccc(NC(=O)CCN4CCOCC4)cc3C(=O)N([C@H](C)CO)C[C@@H]2C)cc1`, “inactive”. For the compound `CC(=O)N1CCc2nc(N)sc2C1`, the cytotoxicity call was “inactive”. The same measure for `C=CCC[C@@H](Cc1ccc(F)cc1)C(=O)OC[C@@H](Cc1ccccc1)NC(=O)[C@H](CC=C)CC(=O)N(CCO)Cc1ccccc1`: “inactive”; for `C[C@@H]1CN([C@@H](C)CO)C(=O)c2cccc(NC(=O)Nc3ccccc3)c2O[C@@H]1CN(C)C(=O)Nc1ccc(C(F)(F)F)cc1`: “inactive”. On to `C=C1C(=O)OC2C1CCC(C)=CCCC1(C)OC21` (centres undefined), for which the cytotoxicity call was “active”.
